From PubChem BioAssay
An excerpt weighted towards active compounds, which were near 0.63% of everything screened.
TCR act – activators of T cell receptors | primary human leukocytes, anti-CD3, IL-2 HTRF, 48 h | Potency, µM (series often up to 9.22 µM), most hits filed as activators | 330,000 tested, under 10 active | AID 504894; active = well fitted activation curve with a large enough effect; inconclusive = small, poorly fitted or top-dose-only effect, or another doubt; inactive = no such curve, though single readings can be large or run the other way
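48 hr co-incubation of compounds, a-CD3 beads and primary human leukocytes; IL-2 quantified homogeneously by HTRF with anti-IL-2 K and d2 conjugates.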
gsp antag – antagonists of gsp mutant (McCune-Albright syndrome) | 340,000 tested, 0.4% active | Potency, µM (top dose mostly 76.9 µM), usual class: inhibitors | gsp-mutant cells, cAMP HTRF, 30 min; calls by dose curve; cell line not stated here;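 note: intracellular cAMP measured with PDE inhibitor Ro 20-1724 present during compound exposure; nearly all actives have a fitted effect of over 65% in size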
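Measurement of cellular cAMP by homogeneous time-resolved fluorescence following a 30 min compound exposure at 37C. The PDE inhibitor […] was present throughout; the assay buffer was DPBS with 0.05% BSA and 0.005% Tween 20.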
gsp ag – activates gsp, the McCune-Albright syndrome mutation | gsp mutant cells, cAMP HTRF, 30 min | Potency, µM (titrated, usually from 76.9 µM), hits mostly activators | 340,000 tested, 0.13% active | AID 624287; active = well fitted activation curve with a large enough effect; inconclusive = small, poorly fitted or top-dose-only effect, or another doubt; inactive = no such curve, though single readings can be large or run the other way; cell line not stated here;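 note: phosphodiesterase inhibitor Ro 20-1724 added with compounds to block cAMP breakdown; nearly all actives have a fitted effect of over 60% in size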
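Cells stably selected in G418 were plated at 2000/well, grown 16-24 hr, then given compounds in DMSO with the PDE inhibitor […] (300 uM solution added) for 30 min at 37C; cAMP was read by HTRF.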
TSHR antagonist – antagonists of human thyroid stimulating hormone receptor. TSHR-expressing cells, TSH-stimulated cAMP HTRF, 2 h; hits give low values. activity change, negative = inhibition, % at 11.5 µM. 330,000 tested, 0.2% active. AID 504810;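 active = activity change below a set negative limit, meaning inhibition stronger than a set level, cut at about -70% in these data; inconclusive = activity change between two set negative limits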
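Freshly harvested TSHR cells receive pin-tooled compound, then EC80 TSH at 4nM final. After 2 hours at 37 deg C, antibody in lysis buffer and cAMP-d2 are added; 30 minutes at ambient temperature precede the HTRF read.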
Pin1 inh – human Pin1 inhibition; Potency, µM (highest dose often 115 µM), actives largely listed as inhibitors; Pin1 FP peptide displacement, HiFluor488, 10 min; AID 504891; 390,000 tested, 0.009% active; active = well fitted inhibition curve with a large enough effect in the polarisation, with a control signal flat, not every such curve was filed as active; inconclusive = small, poorly fitted or top-dose-only effect, or effect the other way, or a change in a side signal; inactive = no such curve, though single readings can be large or run the other way; the % refers to the polarisation
Hits are given with their value; - = inactive; ? = inconclusive; . = no result shown; + = active, no number; [ ] = dose if it differs, or a comment.

SMILES	TCR act	gsp antag	gsp ag	TSHR antagonist	Pin1 inh
Cc1ccc(Oc2ccc3c(c2)C(=O)N(c2ccc(S(=O)(=O)Nc4nccs4)cc2)C3=O)cc1	-	?	-	-	?
CCOC(=O)C1=C(N)Oc2ccc3ccccc3c2C1c1cccnc1 (centres undefined)	-	32µM	-	-	-
CCc1cc2c(=O)c(-c3ccc4c(c3)OCCO4)c(C)oc2cc1OS(C)(=O)=O	-	50µM	-	-	-
NCCCC[C@H]1NC(=O)[C@H](CCC(=O)O)NC(=O)c2cc([N+](=O)[O-])cc(I)c2OCC[C@@H](C(N)=O)NC1=O	-	-	.	-	14.1µM
O=C(O)CCC(=O)N1N=C(c2ccc(Br)cc2)CC1c1ccc(Br)cc1 (centres undefined)	-	?	-	-	-
COc1cc2c(cc1NC(=O)CSc1nccn1C)oc1ccccc12	-	28.2µM	-	-	-
CCC(Oc1ccccc1)C(=O)Nc1ccc(-c2nnc(-c3ccco3)o2)cc1 (centres undefined)	.	?	-	-	-
Cc1ccc(-c2csc(N/N=C/c3ccco3)n2)cc1	-	-	-	-	-
COc1ccc(OC)c(NC(=O)C(C)Oc2ccc(Br)cc2)c1 (centres undefined)	-	-	-[15.4 µM]	-	-
CC(=O)Nc1c(Cl)cnn(-c2ccccc2)c1=O	-	-	-	.	-
CCN(CC)S(=O)(=O)c1ccc(OC)c(NC(=O)COc2ccc3c(C)cc(=O)oc3c2)c1	-	-	8.9µM	-	-
O=C(Nc1ccc(N=Nc2ccccc2)c(NC(=O)C2CCCO2)c1)C1CCCO1 (centres undefined)	-	-	-[15.4 µM]	-	-
O=C(c1ccco1)N1CCN(Cc2cc(=O)c(OCc3ccccc3)co2)CC1	-	-	20µM	-	-
COC(=O)/C=C/C1=CN(Cc2ccccc2)CCC1=O	-	-	-	-	-
O=C(CNS(=O)(=O)c1ccc2ccccc2c1)OCC(=O)c1ccc(Br)s1	-	-	8.91µM	-	-
COc1ccc(C2c3ccsc3CCN2C(=O)NC(C)(C)C)cc1 (centres undefined)	-	32µM	-	-	-
Cc1nc2ccc(NC(=O)c3cc([N+](=O)[O-])cc([N+](=O)[O-])c3Cl)cc2s1	-	?	-	-76	-
O=C1/C(=C\c2ccccn2)SC(=S)N1c1ccc(S(=O)(=O)Nc2nccs2)cc1	-	39.8µM	-[15.4 µM]	-	?
O=C(c1ccc(N2CCN(C(=O)c3ccccc3Br)CC2)cc1)c1cccc(F)c1	-	?	?	-	-
COc1ccc(NC(=O)N2CCC(c3ccccc3)C2)c(OC)c1 (centres undefined)	-	50µM	-	-	-
Clc1ccc(-c2nc(-c3cc4cc(Cl)ccc4o3)cs2)cc1	-	28.2µM	-	-	-
CCOC(=O)Cc1nc2ccccc2n(CC#N)c1=O	.	-	-	-	?
O=C(CSc1ccccn1)Nc1cccc2ccccc12	-	-	-[15.4 µM]	-116	-
CN(C)S(=O)(=O)c1ccc(-c2csc(N/N=C/c3ccc(O)cc3)n2)cc1	-	31.6µM	-[15.4 µM]	-	-
C/C(=N/NC(N)=S)c1cc2ccc(O)cc2oc1=O	-	-	-	-	?
SMILES	TCR act	gsp antag	gsp ag	TSHR antagonist	Pin1 inh
COc1ccc(N=CC2=C(O)CC(C)(C)CC2=O)cc1OC	-	-	-[15.4 µM]	-	-
COc1ccc(NC(=O)N2CCCC(c3ccccc3)C2)cc1 (centres undefined)	-	-	-	-	-
O=C(NC1CCCCC1)c1sc(=S)n2c1[nH]c(=O)c1ccccc12	-	44.7µM	-	-83.4	-
COc1ccc(S(=O)(=O)N2CCC(C(=O)N[C@@H](C)C(=O)NC3CC3)CC2)cc1	-	-	?	-	-
COc1cc(CCNc2ccc3nnc(-c4ccccc4)n3n2)cc(OC)c1OC	-	-	-	-	?
C=C(C)CNC(=S)NNC(=O)c1ccco1	.	-	-	-	-
Cn1c(=O)c(Oc2ccc(Cl)cc2)c(O)c2ccccc21	-	-	-	-	-
COc1cc(C2C(C#N)=C(C)NC(C)=C2C#N)cc(OC)c1OC	-	-	8.9µM	-	-
O=C(CN1CCN(S(=O)(=O)c2ccccc2C(F)(F)F)CC1)NCc1cccs1	-	-	-[15.4 µM]	-	-
Cc1noc(NS(=O)(=O)c2ccc(N3C(=O)c4ccccc4C3=O)cc2)c1C	-	-	2.2µM	-	-
CC(=O)c1ccc(-n2c(CCC(=O)O)ccc2-c2ccc(Br)cc2)cc1	-	0.891µM	?	-	-
CC(NC(=O)c1cccc(S(=O)(=O)N2CCN(Cc3ccccc3)CC2)c1)c1ccccc1Cl (centres undefined)	-	+	-	.	-
